The source made the active and inactive calls. How the source made its calls: active means hit-call score of the fitted dose curve at least 0.9, where 1 is the maximum; inactive means score below 0.9.
Each compound was assayed on CYP2E1 (gene 1571) (assay: LTEA_HepaRG_CYP2E1: Life Technologies and Expression Analysis (LTEA) Assay for CYP2E1 using HepaRG (AID 2283485)). Conditions: mRNA level, 48 h; actives raise or lower the signal.
Description: LTEA_HepaRG is a cell based, multiplexed-readout assay that uses HepaRG, a human liver cell line, with measurements taken at 48 hours after chemical dosing on a 96-well plate.LTEA_HepaRG_CYP2E1 is one of 102 assay component(s) measured in the LTEA HepaRG cell culture assay. It is a marker of NR mediated metabolism.Data from the assay component LTEA_HepaRG_CYP2E1 was analyzed into 1 endpoint. This assay endpoint, LTEA_HepaRG_CYP2E1, was analyzed with bidirectional fitting relative to DMSO as the negative control and baseline of activity. Using a type of inducible reporter, measures of mRNA induction for gain or loss-of-signal activity can be used to understand regulation of transcription factor activity. To generalize the intended target to other relatable targets, this assay endpoint is annotated to the cyp intended target family, where the subfamily is xenobiotic metabolism.
A total of 1060 chemcials from the ToxCast library were tested in eight-point concentration-response experiments. Cell culture and cytotoxicity assays were conducted at Thermo Fisher Scientific's Custom Services facility (Madison, WI). A single lot of human HepaRG cells (Thermo Fisher Scientific, Frederick, MD) was used for the cell culture experiments. 96-well format collagen type I coated plates of human HepaRG cells were prepared using established methods. Briefly, cryopreserved HepaRG cells were thawed, plated at a density of approximately 100,000 cells/well in HepaRG Thaw, Plate, and General Purpose media (HPRG770, Thermo Fisher Scientific), and incubated for 48 hours. 0.5% DMSO was selected as vehicle control to balance the requisite need of DMSO in HepaRG cultures to maintain differentiation (for example, baseline metabolism, proportions of hepatocytes vs. cholangiocytes), while enabling further hepatic receptor pathway activation (for example, PXR and CAR) in response to chemical exposure. 48 hours after plating, the culture medium was replaced with HepaRG Serum-Free Incudtion Media. Cells were exposed to each test chemical in duplicate and maintained in CO2 incubators for another 48 hours. Chemical plates were thawed to room temperature and 200x concentrations of treatment groups were prepared. 8-point conentration-reponse curves were made with the highest exposure at 100 uM, followed by half-log dilutions, all in 0.5% DMSO. Each test plate contained variouse controls, induction positive controls (1mM phenobarbital), cytotoxicity positive controls ([…] aflatoxin B1), vehicle controls (0.5% DMSO), and total lysis controls (0.5% DMSO). Cell morphology images were taken using an Essen IncuCyte FLR automated microscope, with six 96-well plates imaged in about 24 minutes. Images were captured and exported and JPEG files. Spent culture media was transfered to black-well plates for the LDH assay, and remaining media was sorted at -80 C for later use. Cells were treated with RLT buffer and frozen until shipped for gene expression analysis. Total RNA was isolated from the cell suspension in 75 uL of Buffer RLT (Qiagen, Germantown, MD 20874) by Quintiles/Expression Analysis (Durham, NC) using a custom isolation procedure. Total RNA from each plate well was transferred to a preamplification plate. Fluidigm's 96.96 Dynamic ArrayTM (Fluidigm, Amsterdam, the Netherlands) technology was used for gene expression analyses by quantitative reverse transcription polymerase chain reaction (qRT-PCR, performed by Quintiles/Expression Analysis, Durham, NC)89. Standard TaqManTM Assays (Applied Biosystems/ThermoFisher Scientific, Foster City, CA) were used to assess the expression of 93 genes selected based on their selectivity and sensitivity to important hepatic receptors known to be modulated by environmental chemicals; importance in human hepatocyte functionality; and hepatotoxicity. […]

| Structure (SMILES) | AC50 | outcome |
| --- | --- | --- |
| c1cc2ccc3cccc4ccc(c1)c2c34 | 29.6 µM (active) |  |
| c1ccc(-c2ccccc2)cc1 |  | inactive |
| Cc1ccccc1[N+](=O)[O-] |  | inactive |
| Cc1ccc(O)c(C)c1 |  | inactive |
| Cc1ccccc1CO[C@@H]1C[C@@]2(C(C)C)CC[C@]1(C)O2 | 50 µM (active) |  |
| NS(=O)(=O)C(F)(F)C(F)(F)C(F)(F)C(F)(F)C(F)(F)C(F)(F)C(F)(F)C(F)(F)F | 6.73 µM (active) |  |
| CCNc1nc(NC(C)C)nc(SC)n1 | 29.1 µM (active) |  |
| CC(C)(c1ccccc1)c1ccc(O)cc1 |  | inactive |
| C=CC(N)=O |  | inactive |
| CC#Cc1cc(C)nc(Nc2ccccc2)n1 | 13.6 µM (active) |  |
| CCCCCCCCCC[N+](C)(C)CCCCCCCCCC |  | inactive |
| CCC(=O)O[C@H]1CC[C@H]2[C@@H]3CCC4=CC(=O)CC[C@]4(C)[C@H]3CC[C@]12C | 3.12 µM (active) |  |
| Cc1cccc([N+](=O)[O-])c1 |  | inactive |
| CCCCCCCCOC(=O)c1ccccc1C(=O)OCCCCCCCC |  | inactive |
| Nc1ccc(-c2ccc(N)cc2)cc1 | 12.3 µM (active) |  |
| Oc1c(Cl)c(Cl)c(Cl)c(Cl)c1Cl | 1.94 µM (active) |  |
| CCCCCCOC(=O)c1ccccc1C(=O)OCCCCCC |  | inactive |
| CO/C=C(/C(=O)OC)c1ccccc1COc1cccc(C(F)(F)F)n1 | 3.61 µM (active) |  |
| CC(C)C(=O)OCC(C)(C)C(OC(=O)C(C)C)C(C)C (stereo not given) |  | inactive |
| O=C(N[C@H]1CN2CCC1CC2)c1cc2ccoc2cn1 |  | inactive |

| Structure (SMILES) | AC50 | outcome |
| --- | --- | --- |
| N#Cc1ccc(N(CC(N)=O)CC(F)(F)F)cc1C(F)(F)F | 0.537 µM (active) |  |
| CCC(C)c1cc([N+](=O)[O-])cc([N+](=O)[O-])c1O (stereo not given) | 1.22 µM (active) |  |
| Cc1cc(O)ccc1Cl |  | inactive |
| C[C@]12CCC(=O)C=C1CC[C@@H]1[C@@H]2CC[C@]2(C)C(=O)CC[C@@H]12 | 1.16 µM (active) |  |
| Cc1ccccc1O |  | inactive |
| CC1=C2C[C@H]3[C@@H](CC=C4C[C@@H](O)CC[C@@]43C)[C@@H]2CC[C@]12O[C@@H]1C[C@H](C)CN[C@H]1[C@H]2C |  | inactive |
| C[C@]12CCC(=O)C=C1CC[C@@H]1[C@@H]2CC[C@@]2(C)[C@H]1CC[C@]2(C)O | 79.5 µM (active) |  |
| COS(=O)(=O)OC |  | inactive |
| CC(C)(O)C(=O)Nc1ccc([N+](=O)[O-])c(C(F)(F)F)c1 | 37.1 µM (active) |  |
| Clc1ccc(C(Cl)(Cl)Cl)cc1 |  | inactive |
| CCC(C)(CC)c1cc(NC(=O)c2c(OC)cccc2OC)on1 | 15 µM (active) |  |
| ClC1=C(Cl)[C@]2(Cl)[C@@H]3[C@H]4C[C@H]([C@@H]5O[C@H]45)[C@@H]3[C@@]1(Cl)C2(Cl)Cl | 22.6 µM (active) |  |
| Oc1ccc(Cl)cc1Cl |  | inactive |
| CCC(C)(c1ccc(O)cc1)c1ccc(O)cc1 |  | inactive |
| O=C(NC(=O)c1cc(F)c(F)cc1Cl)Nc1cc(F)ccc1N1CCC(C(=O)O)CC1 | 10.3 µM (active) |  |
| CCOC(=O)C(O)(c1ccc(Cl)cc1)c1ccc(Cl)cc1 | 30.4 µM (active) |  |
| ClC1=C(Cl)[C@]2(Cl)[C@@H]3[C@@H]4C[C@@H]([C@H]5O[C@@H]45)[C@@H]3[C@@]1(Cl)C2(Cl)Cl | 22.4 µM (active) |  |
| CCCN(CCC)N=O |  | inactive |
| O=C(O)C(F)(F)C(F)(F)C(F)(F)C(F)(F)C(F)(F)C(F)(F)C(F)(F)C(F)(F)F | 93.9 µM (active) |  |
| Clc1ccc(C(c2ccccc2Cl)C(Cl)(Cl)Cl)cc1 (stereo not given) | 39.8 µM (active) |  |

Reference: PubChem BioAssay (EPA / NIEHS)
